Compound activity as filed in PubChem BioAssay.
TDP1 cell CPT = growth inhibition of DT40 Tdp1-/-;hTDP1 cells with camptothecin (screen for TDP1 inhibitors) | chicken DT40 Tdp1-/-;hTDP1 cells + 20 nM CPT, ATP luminescence, 48 h | actives 12% (n = 420,000) | Potency, µM (top dose mostly 46.2 µM), for inactives: at the highest dose activity change, negative = growth inhibition, usual class: inhibitors; note: potency is the fitted concentration of half-maximal effect; nearly all actives have a fitted effect of over 55% in size
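Cell growth measured by CellTiter-Glo luminescence after a minimum 48 h, 37 C compound exposure with 20 nM CPT in Tdp1-knockout DT40 cells stably expressing hTDP1, seeded 400/well; qHTS titration format.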
RORgamma inh = inhibitors of mouse ROR gamma transcriptional activity | P51450 | Drosophila S2 Gal4-RORgamma UAS-luciferase reporter, 20 h | Potency, µM (doses to about 53.6 µM), inactives show top-dose activity change, negative = inhibition, most hits filed as inhibitors | actives 5.4% (n = 310,000); note: potency is the fitted concentration of half-maximal effect; nearly all actives have a fitted effect of over 60% in size
Target sequence (P51450 whole entry, looked up, the tested form may be a part): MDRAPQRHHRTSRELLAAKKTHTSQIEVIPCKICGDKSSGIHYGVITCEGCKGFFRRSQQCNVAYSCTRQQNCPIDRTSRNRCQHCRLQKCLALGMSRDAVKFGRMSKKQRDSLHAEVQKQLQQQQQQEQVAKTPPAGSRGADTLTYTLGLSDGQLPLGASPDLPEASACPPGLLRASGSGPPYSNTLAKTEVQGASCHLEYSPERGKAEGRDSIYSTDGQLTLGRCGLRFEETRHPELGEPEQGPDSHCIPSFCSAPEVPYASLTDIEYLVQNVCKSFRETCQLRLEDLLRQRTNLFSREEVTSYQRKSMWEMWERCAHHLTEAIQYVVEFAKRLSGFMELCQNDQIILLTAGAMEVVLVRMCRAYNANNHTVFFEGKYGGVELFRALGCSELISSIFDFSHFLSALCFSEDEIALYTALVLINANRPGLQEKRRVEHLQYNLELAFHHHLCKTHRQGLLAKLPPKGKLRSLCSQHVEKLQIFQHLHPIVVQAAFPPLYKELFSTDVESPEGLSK
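In this cell-based reporter format, copper sulfate (700 uM final) drives Gal4–ROR gamma fusion expression from a metallothionein promoter in Drosophila Schneider cells; compounds preincubated 1 hr, reporter read after 20 hr at ambient temperature.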
IL-1B inflam inh = inflammasome signaling inhibition, IL-1 beta readout; THP-1 LPS/ATP IL-1B secretion, AlphaLISA, 16 h; hits give low values; activity change, % at 57.5 µM; actives 4.7% (n = 360,000); AID 743279; in the data active = activity change below about -50%; inconclusive = mostly about -30% to -49%
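THP-1 cells pretreated 1 hr with compounds (up to 57.5 uM final), then stimulated with LPS (250 ng/mL final) plus ATP (1.25 mM final); secreted IL-1B measured by AlphaLISA after 16 hr, decreased signal indicating inhibition.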
VP16 counter = counter-screen for ROR gamma inhibitors: Gal4-VP16 reporter; Drosophila S2 Gal4-VP16 UAS-luciferase, luminescence, 20 h; actives 3.5% (n = 310,000); Potency, µM (doses to about 53.6 µM), without a hit: top-dose activity, negative = inhibition, most hits filed as inhibitors;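 note: Gal4-VP16 expression switched on by copper sulfate through the metallothionein promoter; potency is the fitted concentration of half-maximal effect; nearly all actives have a fitted effect of over 50% in size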
LDHA block = LDHA (human) enzyme inhibition; P00338; purified LDHA, NADH/diaphorase-resazurin fluorescence; hits give low values; activity change, % (values are at about 110 or 230 µM); actives 0.15% (n = 480,000); AID 1347041; in the data active = activity change below about -30%; inconclusive = mostly about -25% to -30%;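 note: plate controls were DMSO wells for no effect and wells without enzyme for full effect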
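Human LDH5 at 2 nM final in Tris HCl pH 7.4 with 0.06 mM NADH and 0.2 mM pyruvate, reacted 5 minutes at room temperature. Remaining NADH coupled via diaphorase/resazurin; resorufin fluorescence read at 0 and 20 minutes, normalized to enzyme-free and DMSO wells.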
DT40 TDP1 no CPT = qHTS for Inhibitors of human tyrosyl-DNA phosphodiesterase 1 (TDP1): qHTS in cells in absence of CPT; DT40 Tdp1-/- hTDP1 cells, no CPT, ATP luminescence, 48 h; Potency, µM (series often up to 46.2 µM), inactives show top-dose activity change, negative = growth inhibition, actives largely listed as inhibitors; actives 15% (n = 420,000); AID 686978, 2013; note: potency is the fitted concentration of half-maximal effect; nearly all actives have a fitted effect of over 55% in size
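Seeded 400 DT40-hTDP1 cells/well (vehicle DMSO, no 20 nM CPT); pinned compounds; ≥48 hr at 37 °C; CellTiter-Glo luminescence as viability measure.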
* hit, by the source's call. This is a sample that favours compounds with a hit; in the whole collection about 18% have one here. Unless noted, calls come from the whole dose curve; as a rule, active = well fitted curve in the direction sought with a large enough effect; inconclusive = small, poorly fitted or top-dose-only effect, or another doubt; inactive = no such curve, though single readings can be large; an effect the other way counts as inactive or inconclusive. Unless noted, % is set by controls: 0 for no effect and ±100 for the full control effect.

O=C(Cc1cccc2ccccc12)NO was read as TDP1 cell CPT -2%, LDHA block 5 and DT40 TDP1 no CPT -26%.
`COCCn1c(SCC(=O)c2ccc(Cl)cc2)nnc1C(C)C` gave TDP1 cell CPT inconclusive, RORgamma inh -20%, IL-1B inflam inh 13, VP16 counter 11%, LDHA block -3 and DT40 TDP1 no CPT 21µM*.
O=C(O)CCSCc1ccc(C(=O)O)o1 was read as LDHA block 7.
Screening Cc1ccccc1Cn1c(=O)n(CCC(=O)NCCc2ccc(Cl)cc2)c(=O)c2sccc21 returned LDHA block 1.
Screening O=C(NC(=S)Nc1ccc(S(=O)(=O)N2CCCC2)cc1)C1CCC1 returned TDP1 cell CPT inconclusive, RORgamma inh 11µM*, IL-1B inflam inh 14, VP16 counter -2%, LDHA block -3 and DT40 TDP1 no CPT 16µM*.
Screening O=C(Cn1c(-c2cccs2)cc2ccccc21)NCCCN1CCN(c2cccc(Cl)c2)CC1 returned TDP1 cell CPT inconclusive, LDHA block 1 and DT40 TDP1 no CPT 16µM*.
For O=C(CN1C(=O)c2cccc3cccc1c23)N1CCN(Cc2ccc3c(c2)OCO3)CC1 the results were TDP1 cell CPT inconclusive, RORgamma inh inconclusive, IL-1B inflam inh -16, VP16 counter inconclusive, LDHA block 8 and DT40 TDP1 no CPT 21µM*.
Screening COc1cc(C(=O)NNC(=O)c2cc(-c3ccccc3)n[nH]2)cc(OC)c1C returned TDP1 cell CPT 0%, IL-1B inflam inh -64*, LDHA block -3 and DT40 TDP1 no CPT -15%.
`COc1ccc(-c2ccc(CN3C(C(C)C)C(=O)N(Cc4cn(CCC5OCCO5)nn4)CCS3(=O)=O)cc2)cc1` (stereo not drawn) gave TDP1 cell CPT 9.2µM*, IL-1B inflam inh 13, LDHA block 2 and DT40 TDP1 no CPT 8.2µM*.
`N#Cc1cccc(NC(=O)CCCNC(=O)C2CC2)c1` gave LDHA block 1.
COc1cccc(OCC(=O)Nc2ccncc2)c1 was read as TDP1 cell CPT 1%, RORgamma inh inconclusive, IL-1B inflam inh 15, VP16 counter inconclusive, LDHA block -1 and DT40 TDP1 no CPT inconclusive.
COc1ccc(-c2[nH]c(-c3ccccc3)nc2SCC(=O)Nc2ccc3c(c2)OCO3)cc1 was read as TDP1 cell CPT inconclusive, LDHA block -1 and DT40 TDP1 no CPT 21µM*.
`Nc1nccnc1C(=O)NCCc1ccccc1F` gave LDHA block -10.
`COc1ccc(N(C(C)C(=O)N2CCC(Cc3ccccc3)CC2)S(C)(=O)=O)cc1` (stereo not drawn) gave TDP1 cell CPT 6.5µM*, RORgamma inh inconclusive, IL-1B inflam inh -1, VP16 counter inconclusive, LDHA block -6 and DT40 TDP1 no CPT 8.2µM*.
Cc1ccc(C)c(N2CCN(C(=O)CCC(=O)Nc3ccc4nc(N5CCCCC5)cc(C)c4c3)CC2)c1 was read as TDP1 cell CPT 12µM*, LDHA block -2 and DT40 TDP1 no CPT 12µM*.
`O=C(O)CCCCCCCCc1cn(CC2CCCCC2)nn1` gave TDP1 cell CPT 3%, RORgamma inh 4.5µM*, IL-1B inflam inh 41, VP16 counter 1.8µM*, LDHA block 6 and DT40 TDP1 no CPT 7%.
Screening CN1CCN(c2ccc(CNC(=O)c3cccc4c(-c5ccc(F)c(F)c5)coc34)cc2)CC1 returned TDP1 cell CPT inconclusive, IL-1B inflam inh -11, LDHA block 5 and DT40 TDP1 no CPT inconclusive.
